Source: ChEMBL document CHEMBL1961873, “Compounds: GSK PKIS; Assays: Nanosyn kinase panel” (2012)

Legend:
[1] = molecular target: Tyrosine-protein kinase Fer (Homo sapiens) (UniProt P16591); settings: at 1 µM
[2] = molecular target: Tyrosine-protein kinase Fes/Fps (Homo sapiens) (UniProt P07332); settings: at 0.1 µM
[3] = molecular target: Tyrosine-protein kinase Fes/Fps (Homo sapiens) (UniProt P07332); settings: at 1 µM
[4] = molecular target: Fibroblast growth factor receptor 1 (Homo sapiens) (UniProt P11362); settings: at 0.1 µM
[5] = molecular target: Fibroblast growth factor receptor 1 (Homo sapiens) (UniProt P11362); settings: at 1 µM
[6] = molecular target: Fibroblast growth factor receptor 2 (Homo sapiens) (UniProt P21802); settings: at 0.1 µM
[7] = molecular target: Fibroblast growth factor receptor 2 (Homo sapiens) (UniProt P21802); settings: at 1 µM
[8] = molecular target: Fibroblast growth factor receptor 3 (Homo sapiens) (UniProt P22607); settings: at 0.1 µM
[9] = molecular target: Fibroblast growth factor receptor 3 (Homo sapiens) (UniProt P22607); settings: at 1 µM
[10] = molecular target: Fibroblast growth factor receptor 4 (Homo sapiens) (UniProt P22455); settings: at 0.1 µM;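 note: values are mean percent inhibition of FGFR4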
Fibroblast growth factor receptor 4 (Homo sapiens), sequence (P22455 22-802 limits assumed): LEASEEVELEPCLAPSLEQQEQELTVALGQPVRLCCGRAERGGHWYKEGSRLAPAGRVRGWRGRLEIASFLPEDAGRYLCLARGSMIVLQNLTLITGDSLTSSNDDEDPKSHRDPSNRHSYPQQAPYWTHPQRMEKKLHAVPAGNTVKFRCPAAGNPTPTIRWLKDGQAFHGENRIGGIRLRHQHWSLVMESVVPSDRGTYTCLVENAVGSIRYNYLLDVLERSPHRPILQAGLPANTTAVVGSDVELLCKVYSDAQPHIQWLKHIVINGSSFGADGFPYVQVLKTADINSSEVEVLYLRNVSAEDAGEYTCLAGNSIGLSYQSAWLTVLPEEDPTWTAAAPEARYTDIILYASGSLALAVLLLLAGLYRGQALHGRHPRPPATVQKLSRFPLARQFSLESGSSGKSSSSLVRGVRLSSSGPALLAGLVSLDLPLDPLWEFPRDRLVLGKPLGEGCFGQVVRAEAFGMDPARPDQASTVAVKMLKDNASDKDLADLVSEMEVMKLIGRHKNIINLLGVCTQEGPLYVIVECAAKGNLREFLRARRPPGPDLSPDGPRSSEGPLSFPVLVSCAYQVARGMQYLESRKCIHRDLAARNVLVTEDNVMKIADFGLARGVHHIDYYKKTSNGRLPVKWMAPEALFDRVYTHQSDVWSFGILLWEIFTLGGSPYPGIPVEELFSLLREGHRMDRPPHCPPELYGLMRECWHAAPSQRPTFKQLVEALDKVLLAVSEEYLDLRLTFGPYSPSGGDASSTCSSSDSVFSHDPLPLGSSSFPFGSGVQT

Tyrosine-protein kinase Fes/Fps (Homo sapiens), sequence (P07332 whole entry): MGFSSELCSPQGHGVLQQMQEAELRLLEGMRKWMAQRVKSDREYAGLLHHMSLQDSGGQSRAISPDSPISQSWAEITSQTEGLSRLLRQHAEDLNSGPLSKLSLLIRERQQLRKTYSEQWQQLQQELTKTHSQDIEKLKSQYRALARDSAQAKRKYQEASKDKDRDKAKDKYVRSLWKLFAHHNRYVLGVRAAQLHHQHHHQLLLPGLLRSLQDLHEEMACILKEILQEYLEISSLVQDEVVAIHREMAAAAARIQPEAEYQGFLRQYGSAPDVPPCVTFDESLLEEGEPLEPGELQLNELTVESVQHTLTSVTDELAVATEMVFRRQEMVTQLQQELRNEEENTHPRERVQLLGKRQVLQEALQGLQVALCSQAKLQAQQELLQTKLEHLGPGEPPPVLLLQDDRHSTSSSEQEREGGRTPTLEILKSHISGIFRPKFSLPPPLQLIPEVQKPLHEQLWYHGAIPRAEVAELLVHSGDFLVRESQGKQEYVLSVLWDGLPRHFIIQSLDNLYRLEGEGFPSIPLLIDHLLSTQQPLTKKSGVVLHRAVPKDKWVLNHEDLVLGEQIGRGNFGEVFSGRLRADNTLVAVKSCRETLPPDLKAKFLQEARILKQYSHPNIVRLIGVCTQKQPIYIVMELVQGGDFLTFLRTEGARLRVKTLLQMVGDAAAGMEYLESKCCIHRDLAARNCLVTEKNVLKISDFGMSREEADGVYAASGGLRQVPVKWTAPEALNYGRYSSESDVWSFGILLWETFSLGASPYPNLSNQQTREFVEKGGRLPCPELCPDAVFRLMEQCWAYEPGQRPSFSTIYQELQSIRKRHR
Fibroblast growth factor receptor 3 (Homo sapiens), sequence (P22607 23-806 limits assumed): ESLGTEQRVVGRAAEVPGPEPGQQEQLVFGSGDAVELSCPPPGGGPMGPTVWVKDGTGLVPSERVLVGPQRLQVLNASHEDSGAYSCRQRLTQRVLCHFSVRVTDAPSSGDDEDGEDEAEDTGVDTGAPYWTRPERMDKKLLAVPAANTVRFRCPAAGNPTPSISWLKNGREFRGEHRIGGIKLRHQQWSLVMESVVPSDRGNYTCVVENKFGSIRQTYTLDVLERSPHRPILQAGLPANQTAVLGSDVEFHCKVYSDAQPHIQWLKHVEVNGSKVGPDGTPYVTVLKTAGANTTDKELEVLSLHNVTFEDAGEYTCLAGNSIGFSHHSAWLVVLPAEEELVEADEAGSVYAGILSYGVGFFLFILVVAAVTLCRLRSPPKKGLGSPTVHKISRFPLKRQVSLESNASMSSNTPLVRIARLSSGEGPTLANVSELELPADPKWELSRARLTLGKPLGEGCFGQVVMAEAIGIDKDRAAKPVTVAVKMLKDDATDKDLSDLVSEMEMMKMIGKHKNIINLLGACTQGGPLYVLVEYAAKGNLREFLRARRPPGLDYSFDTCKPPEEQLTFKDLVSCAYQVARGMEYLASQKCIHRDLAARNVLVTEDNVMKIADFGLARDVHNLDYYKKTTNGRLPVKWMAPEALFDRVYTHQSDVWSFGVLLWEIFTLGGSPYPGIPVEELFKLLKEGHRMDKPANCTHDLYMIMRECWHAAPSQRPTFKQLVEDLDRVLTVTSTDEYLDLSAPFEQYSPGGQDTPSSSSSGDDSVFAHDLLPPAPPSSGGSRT
Fibroblast growth factor receptor 1 (Homo sapiens), sequence (P11362 22-822 limits assumed): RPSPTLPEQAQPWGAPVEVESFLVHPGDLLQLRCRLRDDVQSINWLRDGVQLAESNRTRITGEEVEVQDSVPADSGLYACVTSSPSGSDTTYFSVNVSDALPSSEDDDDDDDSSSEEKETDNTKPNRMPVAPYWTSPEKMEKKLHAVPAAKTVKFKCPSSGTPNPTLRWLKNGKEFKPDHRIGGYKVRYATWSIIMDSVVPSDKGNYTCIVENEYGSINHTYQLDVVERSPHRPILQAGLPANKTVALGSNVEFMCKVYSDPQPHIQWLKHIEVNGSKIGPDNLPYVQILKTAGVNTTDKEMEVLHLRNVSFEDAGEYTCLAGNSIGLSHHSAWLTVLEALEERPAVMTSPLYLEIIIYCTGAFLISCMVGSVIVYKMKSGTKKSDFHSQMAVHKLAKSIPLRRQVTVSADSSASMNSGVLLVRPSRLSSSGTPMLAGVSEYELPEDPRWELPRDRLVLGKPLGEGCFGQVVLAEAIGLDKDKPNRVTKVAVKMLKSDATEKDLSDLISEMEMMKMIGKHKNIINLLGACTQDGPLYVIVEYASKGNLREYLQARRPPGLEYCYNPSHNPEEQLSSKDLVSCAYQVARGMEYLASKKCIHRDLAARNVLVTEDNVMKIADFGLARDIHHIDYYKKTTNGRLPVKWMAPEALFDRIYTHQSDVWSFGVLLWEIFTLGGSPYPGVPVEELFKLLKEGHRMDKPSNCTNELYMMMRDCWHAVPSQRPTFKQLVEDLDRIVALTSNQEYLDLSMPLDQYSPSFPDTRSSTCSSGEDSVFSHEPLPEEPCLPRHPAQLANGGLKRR
Tyrosine-protein kinase Fer (Homo sapiens), sequence (P16591 whole entry, looked up): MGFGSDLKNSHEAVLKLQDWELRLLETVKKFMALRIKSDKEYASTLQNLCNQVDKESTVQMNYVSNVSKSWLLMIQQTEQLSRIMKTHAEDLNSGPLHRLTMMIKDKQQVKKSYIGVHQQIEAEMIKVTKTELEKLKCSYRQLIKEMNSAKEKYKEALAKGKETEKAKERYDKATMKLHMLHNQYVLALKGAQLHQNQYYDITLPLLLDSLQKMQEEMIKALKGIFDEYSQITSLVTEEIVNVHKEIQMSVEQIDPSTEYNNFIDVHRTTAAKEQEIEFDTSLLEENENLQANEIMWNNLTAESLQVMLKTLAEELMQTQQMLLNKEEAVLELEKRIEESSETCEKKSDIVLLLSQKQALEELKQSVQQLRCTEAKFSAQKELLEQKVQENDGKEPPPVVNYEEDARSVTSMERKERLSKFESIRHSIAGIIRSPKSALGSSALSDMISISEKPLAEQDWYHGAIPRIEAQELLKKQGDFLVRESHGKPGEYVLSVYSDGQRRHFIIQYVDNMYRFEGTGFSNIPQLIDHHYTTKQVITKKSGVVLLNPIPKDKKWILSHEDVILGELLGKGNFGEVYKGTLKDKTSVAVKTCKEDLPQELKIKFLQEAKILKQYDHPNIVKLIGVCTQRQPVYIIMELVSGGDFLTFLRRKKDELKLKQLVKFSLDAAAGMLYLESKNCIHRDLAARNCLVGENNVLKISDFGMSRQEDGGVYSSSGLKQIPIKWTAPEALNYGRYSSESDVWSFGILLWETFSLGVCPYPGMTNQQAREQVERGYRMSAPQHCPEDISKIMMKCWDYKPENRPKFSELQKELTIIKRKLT
Fibroblast growth factor receptor 2 (Homo sapiens), sequence (P21802 22-821 limits assumed): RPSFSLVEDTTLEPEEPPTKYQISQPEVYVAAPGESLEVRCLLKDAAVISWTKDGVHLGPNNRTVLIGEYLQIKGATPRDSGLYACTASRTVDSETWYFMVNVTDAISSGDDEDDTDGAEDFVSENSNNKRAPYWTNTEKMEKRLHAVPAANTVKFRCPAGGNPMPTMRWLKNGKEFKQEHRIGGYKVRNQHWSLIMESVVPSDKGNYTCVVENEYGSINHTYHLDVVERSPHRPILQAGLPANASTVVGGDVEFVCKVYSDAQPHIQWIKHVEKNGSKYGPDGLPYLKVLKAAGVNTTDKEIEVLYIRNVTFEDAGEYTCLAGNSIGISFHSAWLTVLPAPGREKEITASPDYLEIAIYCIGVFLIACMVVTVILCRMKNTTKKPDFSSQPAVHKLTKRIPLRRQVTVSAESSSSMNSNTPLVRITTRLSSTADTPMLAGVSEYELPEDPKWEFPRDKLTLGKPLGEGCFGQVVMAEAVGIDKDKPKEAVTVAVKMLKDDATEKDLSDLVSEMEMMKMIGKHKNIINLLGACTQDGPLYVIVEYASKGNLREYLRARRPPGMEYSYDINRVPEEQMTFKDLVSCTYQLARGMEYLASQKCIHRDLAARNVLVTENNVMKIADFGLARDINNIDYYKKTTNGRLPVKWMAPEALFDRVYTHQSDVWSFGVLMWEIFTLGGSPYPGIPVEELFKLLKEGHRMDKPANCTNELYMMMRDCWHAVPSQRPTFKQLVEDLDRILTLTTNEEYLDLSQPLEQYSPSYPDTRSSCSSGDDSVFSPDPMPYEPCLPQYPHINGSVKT

CCn1c(-c2nonc2N)nc2cncc(C(=O)N3CC[C@H](N)C3)c21
inhibition [1]: 3.76%
inhibition [2]: 2.6%
inhibition [3]: 2.26%
inhibition [4]: 0.26%
inhibition [5]: 1.87%
inhibition [6]: 2.48%
inhibition [7]: 4.96%
inhibition [8]: 3.72%
inhibition [9]: 2.58%
inhibition [10]: -6.25%

CCCN1CCC=C(c2ccc(Nc3nc(Nc4ccccc4C(N)=O)c4cc[nH]c4n3)c(C)c2)C1
inhibition [1]: 68.7%
inhibition [2]: 16.5%
inhibition [3]: 57.3%
inhibition [4]: 1.72%
inhibition [5]: 7.09%
inhibition [6]: 6.37%
inhibition [7]: 7.35%
inhibition [8]: 6.92%
inhibition [9]: 6.81%
inhibition [10]: 3.01%

CCn1c(-c2nonc2N)nc2cncc(C(=O)N3CCNCC3)c21
inhibition [1]: 0.82%
inhibition [2]: 5.22%
inhibition [3]: 4.85%
inhibition [4]: 7.76%
inhibition [5]: 5.74%
inhibition [6]: 11.8%
inhibition [7]: 7.87%
inhibition [8]: 12.3%
inhibition [9]: 7.38%
inhibition [10]: 4.67%

COc1cc2ncn(-c3cc(O[C@H](C)c4ccccc4Cl)c(C(N)=O)s3)c2cc1OC
inhibition [1]: 16.7%
inhibition [2]: 3.81%
inhibition [3]: 5.11%
inhibition [4]: 4.42%
inhibition [5]: 29.4%
inhibition [6]: 12.3%
inhibition [7]: 44.9%
inhibition [8]: 9.47%
inhibition [10]: 3.73%

COc1cc2ncn(-c3cc(OCc4ccccc4C(F)(F)F)c(C(N)=O)s3)c2cc1OC
inhibition [1]: 10.5%
inhibition [2]: 2.56%
inhibition [3]: 1.4%
inhibition [4]: -0.93%
inhibition [5]: 13%
inhibition [6]: 2.62%
inhibition [7]: 20.9%
inhibition [8]: 6.21%
inhibition [9]: 18.2%
inhibition [10]: -3.31%

NC(=O)c1ccc(-c2nc(-c3ccccn3)c(-c3ccc4c(c3)OCO4)[nH]2)cc1
inhibition [1]: 6.64%
inhibition [2]: 1.52%
inhibition [3]: 2.16%
inhibition [4]: -0.93%
inhibition [5]: 2.26%
inhibition [6]: 0.95%
inhibition [7]: 1.31%
inhibition [8]: 2.79%
inhibition [9]: 1.9%
inhibition [10]: 4.19%

COc1ccc(-c2nn3ncccc3c2-c2ccnc(Nc3ccc(Cl)c(C(F)(F)F)c3)n2)cc1
inhibition [1]: 3.06%
inhibition [2]: 0.66%
inhibition [3]: 1.82%
inhibition [4]: 1.96%
inhibition [5]: -2.37%
inhibition [6]: 1.72%
inhibition [7]: 2.97%
inhibition [8]: 2.57%
inhibition [9]: 4.12%
inhibition [10]: 0.28%

CC(=O)Nc1cccc(C#Cc2cncnc2Nc2ccc(OCc3cccc(F)c3)c(Cl)c2)n1
inhibition [1]: 4.77%
inhibition [2]: -0.62%
inhibition [3]: -1.06%
inhibition [4]: -3.81%
inhibition [5]: -5.8%
inhibition [6]: -4.24%
inhibition [7]: 0.03%
inhibition [8]: -1.4%
inhibition [9]: -2.39%
inhibition [10]: 0.06%

O=C1NC(=O)C(c2ccccc2Cl)=C1Nc1cccc(O)c1
inhibition [1]: 2.82%
inhibition [2]: 1.81%
inhibition [3]: 2.5%
inhibition [4]: 4.34%
inhibition [5]: 7.05%
inhibition [6]: 3.39%
inhibition [7]: -3.75%
inhibition [8]: 2.9%
inhibition [9]: 2.97%
inhibition [10]: 1.92%

NC(=O)c1cccc(Nc2nccc(Nc3cccc4[nH]ncc34)n2)c1
inhibition [1]: 21.9%
inhibition [2]: -2.33%
inhibition [3]: 10.9%
inhibition [4]: -5.24%
inhibition [5]: 9.11%
inhibition [6]: -1.94%
inhibition [7]: 13.1%
inhibition [8]: -3.38%
inhibition [9]: 4.68%
inhibition [10]: 1.28%

O=C1NC(=O)C(c2cccc(Cl)c2)=C1Nc1ccc(O)c(Cl)c1
inhibition [1]: 5.56%
inhibition [2]: 0.55%
inhibition [3]: 1.14%
inhibition [4]: -2.65%
inhibition [5]: 6.97%
inhibition [6]: 3.82%
inhibition [7]: 32.5%
inhibition [8]: 4.37%
inhibition [9]: 21.3%
inhibition [10]: -2.1%

Cc1ccc(C(=O)NC2CCCCC2)cc1-c1ccc(C(=O)NCC2CC2)cc1
inhibition [1]: 4.17%
inhibition [2]: 3.08%
inhibition [3]: 2.29%
inhibition [4]: 3.66%
inhibition [5]: 5.66%
inhibition [6]: 2.75%
inhibition [7]: 6.2%
inhibition [8]: 4.11%
inhibition [9]: 4.7%
inhibition [10]: -0.52%

CC(C)=Cc1cccc2c1/C(=N/Nc1ccc(S(N)(=O)=O)cc1)C(=O)N2
inhibition [1]: 20.1%
inhibition [2]: 0.31%
inhibition [3]: 2.29%
inhibition [4]: -0.4%
inhibition [5]: 14.7%
inhibition [6]: 3.88%
inhibition [7]: 36.8%
inhibition [8]: 3.36%
inhibition [10]: 4.09%

COc1cc2ncn(-c3cc(OCc4ccccc4Cl)c(C(N)=O)s3)c2cc1OC
inhibition [1]: 8.52%
inhibition [2]: -0.24%
inhibition [3]: 0.38%
inhibition [4]: 3.46%
inhibition [5]: 8.43%
inhibition [7]: 13.2%
inhibition [8]: 4.37%
inhibition [9]: 13.2%
inhibition [10]: -5.86%

COC(=O)Nc1nc2cc(Oc3ccc(NC(=O)Nc4cccc(C(=O)O)c4)cc3)ccc2[nH]1
inhibition [1]: 2.49%
inhibition [2]: -0.49%
inhibition [3]: 0.5%
inhibition [4]: -4.37%
inhibition [5]: -2.27%
inhibition [6]: -3.37%
inhibition [7]: 5.77%
inhibition [8]: -1.47%
inhibition [9]: 11.9%
inhibition [10]: -6.8%

COc1cc(C=NNc2ncnc3c2cnn3-c2ccccc2)ccc1O
inhibition [1]: 4.88%
inhibition [2]: 2.59%
inhibition [3]: 4.03%
inhibition [4]: 1.01%
inhibition [5]: 3.72%
inhibition [6]: 3%
inhibition [7]: 9.48%
inhibition [8]: 2.91%
inhibition [9]: 7.58%
inhibition [10]: 4.25%

CCCN1CCC(Oc2cc(Nc3nc(Nc4cccc(F)c4C(N)=O)c4cc[nH]c4n3)c(OC)cc2Cl)CC1
inhibition [1]: 16%
inhibition [2]: 0.64%
inhibition [3]: 8.02%
inhibition [4]: 0.06%
inhibition [5]: 3.54%
inhibition [6]: -2.81%
inhibition [7]: 3.3%
inhibition [8]: 0.52%
inhibition [9]: 0.96%
inhibition [10]: 0.71%

O=C1NC(=O)C(c2ccc(Cl)cc2)=C1Nc1ccc(Cl)c(C(=O)O)c1
inhibition [1]: 1.58%
inhibition [2]: -3.1%
inhibition [3]: -3%
inhibition [4]: -0.91%
inhibition [5]: 2.2%
inhibition [6]: -2.69%
inhibition [7]: 2.13%
inhibition [8]: 1.31%
inhibition [9]: 2.66%
inhibition [10]: -0.4%

CCn1c(-c2nonc2N)nc2ccncc21
inhibition [1]: 0.13%
inhibition [2]: 0.83%
inhibition [3]: 1.98%
inhibition [4]: 0.47%
inhibition [5]: -1.46%
inhibition [6]: -0.14%
inhibition [7]: 4.73%
inhibition [8]: 0.49%
inhibition [9]: 0.64%
inhibition [10]: -8.14%

NCc1ccc(-c2nc(-c3ccc(Cl)c(O)c3)c(-c3ccncc3)[nH]2)cc1
inhibition [1]: 2.5%
inhibition [2]: 0.2%
inhibition [3]: 1.79%
inhibition [4]: -0.32%
inhibition [5]: 1.38%
inhibition [6]: -0.38%
inhibition [7]: 6.76%
inhibition [8]: 0.23%
inhibition [9]: 5.11%
inhibition [10]: -5.87%

Cc1cc(O)cc(C)c1/C=C/c1cncc(-c2nn[nH]n2)c1
inhibition [1]: 11.9%
inhibition [2]: 2.28%
inhibition [3]: 3.8%
inhibition [4]: 2.34%
inhibition [5]: 3.83%
inhibition [6]: 1.54%
inhibition [7]: 13.3%
inhibition [8]: 3.74%
inhibition [9]: 2.92%
inhibition [10]: -9.13%

COc1ccc(-c2ccncc2)cc1C(N)=O
inhibition [1]: 3.22%
inhibition [2]: 2.97%
inhibition [3]: 3.83%
inhibition [4]: 4.37%
inhibition [5]: 8.58%
inhibition [6]: 7.42%
inhibition [7]: 8.69%
inhibition [8]: 7.66%
inhibition [9]: 7.43%
inhibition [10]: 2.74%

COc1ccc2cc(-c3c(-c4ccncc4)nc(-c4ccc([S+](C)[O-])cc4)n3C)ccc2c1 (stereo not given)
inhibition [1]: 3.19%
inhibition [2]: 2.73%
inhibition [3]: 3%
inhibition [4]: 0.66%
inhibition [5]: 17%
inhibition [6]: 3.38%
inhibition [7]: 5.85%
inhibition [8]: 4.62%
inhibition [9]: 5.2%
inhibition [10]: 0.03%

CS(=O)(=O)CCN(CC#N)Cc1ccc(-c2ccc3ncnc(Nc4ccc(OCc5cccc(F)c5)c(Cl)c4)c3c2)o1
inhibition [1]: 1.14%
inhibition [2]: 0.82%
inhibition [3]: 0.27%
inhibition [4]: -3.34%
inhibition [5]: -4.3%
inhibition [6]: -1.21%
inhibition [7]: -2.13%
inhibition [8]: -1.19%
inhibition [9]: -0.34%
inhibition [10]: 0.11%

Fc1cccc(COc2ccc(Nc3ncnc4sc(-c5cccs5)cc34)cc2Cl)c1
inhibition [1]: 9.05%
inhibition [2]: 0.45%
inhibition [3]: 0.01%
inhibition [4]: 4.36%
inhibition [5]: 5.02%
inhibition [6]: 2.92%
inhibition [7]: 3.32%
inhibition [8]: 0.4%
inhibition [9]: 6.81%
inhibition [10]: 0.35%

CS(=O)(=O)CCNCc1nc(-c2ccc3ncnc(Nc4ccc(F)c(Cl)c4)c3c2)cs1
inhibition [1]: 4.88%
inhibition [2]: 0.25%
inhibition [3]: -0.06%
inhibition [4]: -5.98%
inhibition [5]: 1.65%
inhibition [6]: 1.9%
inhibition [7]: 5.07%
inhibition [8]: 2.17%
inhibition [9]: 4.26%
inhibition [10]: 2.32%

CN(C)c1cc2c(Nc3ccc4nc(Cc5ccccc5)[nH]c4c3)ncnc2cn1
inhibition [1]: 10.5%
inhibition [2]: 3.37%
inhibition [3]: 3.11%
inhibition [4]: 8.38%
inhibition [5]: 15.2%
inhibition [6]: 5.58%
inhibition [7]: 10.4%
inhibition [8]: 7.84%
inhibition [9]: 11.4%
inhibition [10]: 2.81%

O=C1NC(=O)C(N2CCc3ccccc32)=C1c1ccc(Cl)cc1
inhibition [1]: 6.71%
inhibition [2]: 4.08%
inhibition [3]: 7.35%
inhibition [4]: 5.27%
inhibition [5]: 13%
inhibition [6]: 6.84%
inhibition [7]: 14%
inhibition [8]: 8.07%
inhibition [9]: 11.6%
inhibition [10]: -1.04%

O=C(Nc1n[nH]c2nc(-c3ccco3)c(Br)cc12)C1CC1
inhibition [1]: 0.63%
inhibition [2]: 2.91%
inhibition [3]: 3.27%
inhibition [4]: 1.76%
inhibition [5]: 5.28%
inhibition [6]: 2.01%
inhibition [7]: 7.9%
inhibition [8]: 6.29%
inhibition [9]: 7.26%
inhibition [10]: -0.77%

COC(=O)Nc1nc2cc(Oc3cccc(NC(=O)Nc4cc(C(F)(F)F)ccc4F)c3)ccc2[nH]1
inhibition [1]: 1.61%
inhibition [2]: -0.51%
inhibition [3]: 0.56%
inhibition [4]: -2.84%
inhibition [5]: 0%
inhibition [6]: -1.71%
inhibition [7]: 2.62%
inhibition [8]: 0.57%
inhibition [9]: 1.54%
inhibition [10]: -1.4%

Cc1nn(C)c2cc(N(C)c3ccnc(Nc4cccc(S(N)(=O)=O)c4)n3)ccc12
inhibition [1]: 35.8%
inhibition [2]: 2.04%
inhibition [3]: 6.14%
inhibition [4]: -0.21%
inhibition [6]: 5.4%
inhibition [7]: 20.7%
inhibition [8]: 3.96%
inhibition [9]: 11.4%
inhibition [10]: -9.61%

CC1=C(C(=O)Nc2ccc3[nH]ncc3c2)C(c2ccc(F)cc2)NC(=O)N1 (stereo not given)
inhibition [1]: 2.17%
inhibition [2]: 0.59%
inhibition [3]: 0.3%
inhibition [4]: -0.9%
inhibition [5]: 6.58%
inhibition [6]: 3.51%
inhibition [7]: 18.4%
inhibition [8]: 4.3%
inhibition [9]: 14.7%
inhibition [10]: 1.22%

CCn1c(-c2nonc2N)nc2c(N3CCCC3)nccc21
inhibition [1]: 2.34%
inhibition [2]: -2.72%
inhibition [3]: -3.78%
inhibition [4]: -3.71%
inhibition [5]: -1.9%
inhibition [6]: -4%
inhibition [7]: -1.03%
inhibition [8]: 0.34%
inhibition [9]: -0.31%
inhibition [10]: 3.05%

NS(=O)(=O)c1ccc(N/N=C2\C(=O)Nc3ccc(C(=O)NCCc4c[nH]cn4)cc32)cc1
inhibition [2]: 5.34%
inhibition [3]: 8.37%
inhibition [4]: 3.36%
inhibition [5]: 12.1%
inhibition [6]: 7.55%
inhibition [7]: 11.5%
inhibition [8]: 6.41%
inhibition [9]: 7.55%
inhibition [10]: 4.66%
